Consider 17 compounds from PubChem BioAssay.

Where “and” joins values, the source holds several entries; their conditions need not be identical. Identical values can stand only once. Values without a mark were called inactive. Calls of active or inactive are those of the source. Cut-off read from the data, not from the text of the source, unless noted: active = inhibition above about 33%; inactive = the rest.

Assay [1] addresses Nuclear receptor coactivator 3 (Homo sapiens) (UniProt Q9Y6Q9). The assay is described as follows: NCOA3 GAL4-fusion reporter inhibition – cell-based, luminescence, quadruplicate, confirmation (AID 588792;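 active = mean inhibition over 43.08%, the solvent-only control mean plus 3 SD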;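 note: 0% = DMSO treated cells and 100% = gossypol at 36 µM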). The settings on record: HEK293 GAL4-SRC3 luciferase reporter, at 3.6 µM, hits give high values. On the technique in general: Reporter assays use an easily measured gene product as a stand-in for the process of interest.

For assay [2], the system named is transactivating tegument protein VP16 (Human herpesvirus 1), Gal4-VP16 luciferase reporter. In words: repression of VP16-driven luciferase reporter – cell-based, luminescence, high throughput, counter-screen for SRC3 inhibitor project (AID 588794; in the data active = inhibition above about 30%). As to conditions: mammalian cells, at 3.6 µM, hits give high values.
Assay [3] deals with Nuclear receptor coactivator 1 (Homo sapiens) (UniProt Q15788). In words: NCOA1 GAL4-fusion reporter inhibition – cell-based, luminescence, quadruplicate, confirmation (AID 588820;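 active = mean inhibition above 46.68%, the untreated control wells mean plus 3 SD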;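 note: 0% = DMSO wells and 100% = gossypol 36 µM treated wells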). As to conditions: HEK293 GAL4-SRC1 luciferase reporter, at 3.6 µM, hits give high values.
The nature of assay [4]: repression of VP16-driven luciferase reporter – cell-based, luminescence, high throughput, counter-screen for SRC1 inhibitor project (AID 588824; in the data active = inhibition above about 25%). As to conditions: cell-based VP16 transactivation luciferase luminescence; at 3.6 µM; hits give high values.
Assay [5] in a line: StAR promoter reporter inhibitors, counter-screen for LRH-1 inverse agonist project, cell-based, luminescence, high throughput (AID 651611; in the data active = inhibition above about 28%). As to conditions: StAR promoter luciferase reporter counterscreen, at 3.6 µM, hits give high values. (In general: Counterscreens check selectivity or assay interference.)
Assay [6] addresses Nuclear receptor subfamily 5 group A member 2 (Homo sapiens) (UniProt O00482). In words: NR5A2 activity suppression in reporter cells – cell-based, luminescence, confirmation (AID 651613; in the data active = inhibition above about 42%;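 note: HEK293T cells co-transfected with LRH-1 and StAR promoter luciferase reporter; 0% = vehicle wells and 100% = parental cells lacking receptor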). As to conditions: cell-based LRH-1 luciferase reporter, inverse agonism; at 3.6 µM; hits give high values.
Assay [7] has as its target Steroidogenic factor 1 (Homo sapiens) (UniProt Q13285). In words: inverse agonism at SF1 nuclear receptor – cell-based, luminescence, high throughput, counter-screen for LRH-1 inverse agonist project (AID 651614; in the data active = inhibition above about 44%;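 note: cells cotransfected with StAR promoter reporter and SF1 expression vector; 0% = vehicle on cells with receptor and 100% = vehicle on cells lacking receptor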). As to conditions: cell-based SF1 luciferase reporter, at 3.6 µM, hits give high values.
The nature of assay [8]: compounds suppressing VP16-driven luciferase signal – cell-based, luminescence, high throughput, counter-screen for LRH-1 inverse agonist project (AID 651615). As to conditions: Gal4-VP16 luciferase reporter cells, at 3.6 µM, hits give high values.

Chain of Steroidogenic factor 1 (Homo sapiens) (Q13285 whole entry, looked up, the tested form may be a part): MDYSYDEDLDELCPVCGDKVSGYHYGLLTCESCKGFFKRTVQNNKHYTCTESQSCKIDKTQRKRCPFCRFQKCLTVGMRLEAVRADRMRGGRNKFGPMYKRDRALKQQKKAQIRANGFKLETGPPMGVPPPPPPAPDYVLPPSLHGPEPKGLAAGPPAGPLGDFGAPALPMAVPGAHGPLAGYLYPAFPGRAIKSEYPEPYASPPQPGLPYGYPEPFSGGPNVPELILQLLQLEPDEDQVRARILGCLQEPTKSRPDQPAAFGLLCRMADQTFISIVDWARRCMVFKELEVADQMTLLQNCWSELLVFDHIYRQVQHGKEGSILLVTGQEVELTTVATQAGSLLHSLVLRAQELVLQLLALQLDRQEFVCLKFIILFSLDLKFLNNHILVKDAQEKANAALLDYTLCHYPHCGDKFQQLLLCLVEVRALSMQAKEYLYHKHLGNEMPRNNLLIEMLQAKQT
Chain of Nuclear receptor coactivator 3 (Homo sapiens) (Q9Y6Q9 whole entry, looked up, the tested form may be a part): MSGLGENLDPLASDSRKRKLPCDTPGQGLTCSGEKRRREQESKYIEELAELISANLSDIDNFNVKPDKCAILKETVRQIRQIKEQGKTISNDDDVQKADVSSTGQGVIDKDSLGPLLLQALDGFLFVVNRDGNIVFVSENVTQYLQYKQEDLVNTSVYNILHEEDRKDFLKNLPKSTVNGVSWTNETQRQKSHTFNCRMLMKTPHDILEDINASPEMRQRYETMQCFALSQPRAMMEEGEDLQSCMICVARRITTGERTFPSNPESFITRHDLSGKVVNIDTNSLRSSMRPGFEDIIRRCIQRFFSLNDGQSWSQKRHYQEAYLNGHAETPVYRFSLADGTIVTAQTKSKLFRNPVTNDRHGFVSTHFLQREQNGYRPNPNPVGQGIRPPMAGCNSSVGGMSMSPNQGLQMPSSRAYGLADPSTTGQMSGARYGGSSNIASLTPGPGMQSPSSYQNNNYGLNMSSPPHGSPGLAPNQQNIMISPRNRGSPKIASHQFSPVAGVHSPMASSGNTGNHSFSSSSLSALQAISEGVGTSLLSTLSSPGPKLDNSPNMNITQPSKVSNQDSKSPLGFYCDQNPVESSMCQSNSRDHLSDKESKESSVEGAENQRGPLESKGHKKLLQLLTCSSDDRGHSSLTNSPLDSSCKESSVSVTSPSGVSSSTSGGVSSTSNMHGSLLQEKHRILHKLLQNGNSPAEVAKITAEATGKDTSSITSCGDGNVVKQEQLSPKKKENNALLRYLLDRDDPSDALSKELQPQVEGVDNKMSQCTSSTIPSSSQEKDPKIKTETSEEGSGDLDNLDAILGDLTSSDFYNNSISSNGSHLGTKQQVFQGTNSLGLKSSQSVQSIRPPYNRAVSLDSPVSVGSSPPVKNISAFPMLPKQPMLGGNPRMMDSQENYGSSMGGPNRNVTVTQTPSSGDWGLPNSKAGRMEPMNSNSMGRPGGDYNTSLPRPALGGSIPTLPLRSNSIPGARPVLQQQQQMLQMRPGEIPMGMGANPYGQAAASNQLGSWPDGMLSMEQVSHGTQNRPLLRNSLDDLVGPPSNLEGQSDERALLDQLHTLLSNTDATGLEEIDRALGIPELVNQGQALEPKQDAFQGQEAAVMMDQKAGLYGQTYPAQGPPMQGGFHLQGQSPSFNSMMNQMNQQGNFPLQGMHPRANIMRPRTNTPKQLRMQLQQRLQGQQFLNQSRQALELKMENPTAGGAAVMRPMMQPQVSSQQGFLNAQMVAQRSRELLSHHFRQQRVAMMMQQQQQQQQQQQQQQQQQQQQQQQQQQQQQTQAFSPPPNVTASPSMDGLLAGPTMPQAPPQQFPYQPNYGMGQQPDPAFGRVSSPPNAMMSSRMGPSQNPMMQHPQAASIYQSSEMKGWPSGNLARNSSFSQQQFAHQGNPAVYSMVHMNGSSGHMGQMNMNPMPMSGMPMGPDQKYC
Chain of Nuclear receptor coactivator 1 (Homo sapiens) (Q15788 whole entry, looked up, the tested form may be a part): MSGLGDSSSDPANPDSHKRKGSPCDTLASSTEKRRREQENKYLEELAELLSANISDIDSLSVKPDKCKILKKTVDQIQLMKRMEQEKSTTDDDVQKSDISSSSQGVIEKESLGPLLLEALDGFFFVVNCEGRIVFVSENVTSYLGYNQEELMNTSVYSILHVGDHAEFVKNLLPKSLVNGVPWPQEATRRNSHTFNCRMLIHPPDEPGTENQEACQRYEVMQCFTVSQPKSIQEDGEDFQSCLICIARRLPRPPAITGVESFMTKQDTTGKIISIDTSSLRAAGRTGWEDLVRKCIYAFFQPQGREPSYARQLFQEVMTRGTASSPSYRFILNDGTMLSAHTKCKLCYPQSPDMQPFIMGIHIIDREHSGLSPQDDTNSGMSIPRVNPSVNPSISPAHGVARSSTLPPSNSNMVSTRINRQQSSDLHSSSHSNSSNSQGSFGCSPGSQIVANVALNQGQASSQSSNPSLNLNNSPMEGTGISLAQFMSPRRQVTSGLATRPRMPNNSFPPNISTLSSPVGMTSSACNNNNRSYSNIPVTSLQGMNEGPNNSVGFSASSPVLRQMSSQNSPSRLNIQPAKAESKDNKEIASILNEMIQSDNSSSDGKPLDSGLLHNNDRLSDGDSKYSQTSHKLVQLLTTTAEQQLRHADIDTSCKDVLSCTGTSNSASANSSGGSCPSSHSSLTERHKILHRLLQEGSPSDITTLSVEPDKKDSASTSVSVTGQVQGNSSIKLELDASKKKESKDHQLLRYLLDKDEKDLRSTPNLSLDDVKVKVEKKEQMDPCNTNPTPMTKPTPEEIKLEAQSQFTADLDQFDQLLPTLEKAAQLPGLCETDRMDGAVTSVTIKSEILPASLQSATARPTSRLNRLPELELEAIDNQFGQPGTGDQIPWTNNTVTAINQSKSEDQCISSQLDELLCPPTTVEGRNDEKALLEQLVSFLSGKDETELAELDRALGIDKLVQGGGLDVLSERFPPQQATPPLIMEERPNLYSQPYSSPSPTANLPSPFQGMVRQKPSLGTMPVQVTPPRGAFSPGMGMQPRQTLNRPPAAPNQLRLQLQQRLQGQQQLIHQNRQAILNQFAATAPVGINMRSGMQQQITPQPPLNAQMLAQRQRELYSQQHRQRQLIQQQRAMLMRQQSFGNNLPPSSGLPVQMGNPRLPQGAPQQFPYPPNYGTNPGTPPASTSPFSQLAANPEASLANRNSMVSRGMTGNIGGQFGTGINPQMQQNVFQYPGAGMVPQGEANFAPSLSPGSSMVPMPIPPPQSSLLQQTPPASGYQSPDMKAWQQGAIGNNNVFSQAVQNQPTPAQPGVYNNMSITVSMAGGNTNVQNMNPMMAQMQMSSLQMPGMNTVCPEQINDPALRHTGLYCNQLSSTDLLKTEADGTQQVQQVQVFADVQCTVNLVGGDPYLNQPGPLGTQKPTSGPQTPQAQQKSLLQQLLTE
Chain of Nuclear receptor subfamily 5 group A member 2 (Homo sapiens) (O00482 whole entry, looked up): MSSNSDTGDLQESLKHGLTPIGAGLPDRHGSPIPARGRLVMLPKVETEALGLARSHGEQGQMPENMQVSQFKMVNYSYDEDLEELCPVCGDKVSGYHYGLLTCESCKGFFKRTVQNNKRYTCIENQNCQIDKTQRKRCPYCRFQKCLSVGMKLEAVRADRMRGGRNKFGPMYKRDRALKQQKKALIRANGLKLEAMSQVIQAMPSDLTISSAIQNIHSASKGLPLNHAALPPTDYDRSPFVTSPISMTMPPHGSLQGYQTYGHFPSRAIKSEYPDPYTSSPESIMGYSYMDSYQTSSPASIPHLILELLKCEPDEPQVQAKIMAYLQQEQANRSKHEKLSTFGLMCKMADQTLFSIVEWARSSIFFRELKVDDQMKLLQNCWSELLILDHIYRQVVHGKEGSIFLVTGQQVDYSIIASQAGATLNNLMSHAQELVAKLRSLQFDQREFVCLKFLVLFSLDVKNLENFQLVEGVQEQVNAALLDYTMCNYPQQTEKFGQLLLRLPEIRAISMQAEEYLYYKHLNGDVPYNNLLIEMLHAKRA

One may read the inhibition as the change of the read-out against control, counted positive when it falls. Regarding `COc1ccc(NC(=O)c2sc(=O)n(Cc3cccc(C(F)(F)F)c3)c2C)cc1OC`, the inhibition in assay [1] was 24.9%; in assay [2], 57.4% (active); in assay [3] it was 19%; in assay [4] it was 52.7% (active); in assay [5] it was 46% (active); in assay [6], 67.8% (active). Further, the inhibition was 69% (active) in assay [7] and 73.9% (active) in assay [8].
Regarding `Cc1ccc(-c2cn(-c3ccccc3)c3[n+]2CCCS3)cc1`, the inhibition was 1.67% in assay [1]; 27.5% in assay [2]; 9.91% in assay [3]; 19.5% in assay [4]; 24.4% and 12.1% in assay [5]; 80.1% (active) and 61.7% (active) in assay [6]. Further, the inhibition in assay [7] was 61.2% (active) and 59.6% (active); in assay [8], 64.2% (active) and 56.1% (active).
Take `COc1ccc(-n2cc(-c3ccc(C)cc3)[n+]3c2SCC3)cc1`: the inhibition in assay [1] is 30.8%; in assay [2], 55.1% (active); in assay [3], 22.8%; in assay [4] it was 51% (active); in assay [5], 40.9% (active); in assay [6] it was 83.5% (active). The figures for the inhibition in assay [7] and in assay [8] were 75.1% (active) and 74.9% (active), respectively.
As for `Cc1nn(Cc2ccc(C(=O)Nc3nccs3)cc2)c(C)c1Cl`, the inhibition in assay [1] was 21.7%; in assay [2] it was 45.6% (active); in assay [3], 17.9%; in assay [4] it was 43.8% (active); in assay [5], 46.8% (active); in assay [6], 62.3% (active). The inhibition is 67% (active) in assay [7] and 64.6% (active) in assay [8].
Take `CC[n+]1c(C=C2C=C(C)OC(C)=C2)sc2ccccc21`: the inhibition is 42.2% in assay [1]; 67.2% (active) in assay [2]; 40.9% in assay [3]; 71.5% (active) in assay [4]; 70.3% (active) in assay [5]; 108% (active) in assay [6]. In addition, the inhibition in assay [7] is 85% (active); in assay [8], 92.9% (active).
As to `C(=NNc1ccc2ccccc2n1)c1ccccn1`, the inhibition was 60.6% (active) in assay [1]; -12% in assay [2]; -75.3% in assay [3]; -33.3% in assay [4]; 65.4% (active) in assay [5]; 51% (active) in assay [6]. Moreover, the inhibition in assay [7] is 59.2% (active); in assay [8], -44.1%.
Turning to `Cc1nn(C(C)(C)C)c(C)c1/C=N/OC(=O)Nc1ccc(Cl)cc1`, the inhibition in assay [1] was 94% (active); in assay [2], 91.8% (active); in assay [3], 87.3% (active); in assay [4] it was 87.8% (active); in assay [5], 92.3% (active); in assay [6] it was 95.5% (active). In addition, the inhibition in assay [7] was 93.6% (active); in assay [8], 88.7% (active).
`CC(=O)c1c(C)[nH]c(C(=O)OCC(=O)Nc2cccc(S(=O)(=O)N3CCCC3)c2)c1C`: the inhibition in assay [1] was 20.7%; in assay [2], 43.6% (active); in assay [3], 5.87%; in assay [4], 38.3% (active); in assay [5], 26.2%; in assay [6], 49.3% (active). The inhibition is 48.9% (active) in assay [7] and 51.7% (active) in assay [8].
For the compound `Cc1cc([N+](=O)[O-])nn1Cc1ccc(C(=O)N/N=C/c2ccc(O)cc2O)cc1`, the inhibition is 54.5% (active) in assay [1]; 63.4% (active) in assay [2]; 48.5% (active) in assay [3]; 66.9% (active) in assay [4]; 80.8% (active) in assay [5]; 97% (active) in assay [6]. Further, the results for the inhibition in assay [7] and in assay [8] were 88.1% (active) and 87.9% (active), respectively.
As for `COC(=O)c1cc(O)cc(OC)c1Oc1cc(C)cc(O)c1C(=O)O`, the inhibition in assay [1] is 13.8%; in assay [2], 62.9% (active); in assay [3] it was 54.2% (active); in assay [4], 60.2% (active); in assay [5] it was 56.5% (active); in assay [6], 73% (active). Further, the inhibition is 66.9% (active) in assay [7] and 65.5% (active) in assay [8].
Take `O=C(Nc1ccon1)c1nc[nH]c1C(=O)NCc1ccccc1`: the inhibition in assay [1] was 35.1%; in assay [2] it was 52.7% (active); in assay [3], 27.6%; in assay [4] it was 53.3% (active); in assay [5] it was 50.5% (active); in assay [6], 58.4% (active). Besides, the inhibition was 51% (active) in assay [7] and 68% (active) in assay [8].
As to `COc1ccc(C(=O)Nc2nnc(Cc3cccs3)s2)cc1OC`, the inhibition was 19% in assay [1]; 54.2% (active) in assay [2]; -3.67% in assay [3]; 52.5% (active) in assay [4]; 51.5% (active) in assay [5]; 70.7% (active) in assay [6]. In addition, the inhibition in assay [7] was 66.1% (active); in assay [8] it was 72.3% (active).
Consider `CC(C)(C)c1ccc(-c2cn(-c3ccc(Br)cc3)c3[n+]2CCCS3)cc1`, for which the inhibition in assay [1] is 51.1% (active); in assay [2], 59.4% (active); in assay [3], 52.1% (active); in assay [4] it was 61% (active); in assay [5], 47.8% (active); in assay [6], 107% (active). Further, the values for the inhibition in assay [7] and in assay [8] were 80.7% (active) and 89.2% (active), respectively.
Consider `O=C(Nc1nc(-c2ccccc2)cs1)c1ccccc1NS(=O)(=O)c1ccc(F)cc1`, for which the inhibition is 40.7% in assay [1]; 65.5% (active) in assay [2]; 45% in assay [3]; 60.5% (active) in assay [4]; 66.6% (active) in assay [5]; 101% (active) in assay [6]. In addition, the inhibition is 87.5% (active) in assay [7] and 79.3% (active) in assay [8].
In the case of `O=C1C(Nc2ccc(O)cc2)=C/C(=N/S(=O)(=O)c2cccs2)c2ccccc21`, the inhibition is 85.2% (active) in assay [1]; 72% (active) in assay [2]; 29.5% in assay [3]; 68% (active) in assay [4]; 79.7% (active) in assay [5]; 101% (active) in assay [6]. The inhibition in assay [7] is 87.6% (active); in assay [8], 95.2% (active).
Consider `CCN1CCS/C1=C\C=C\C1=[N+](CC)CCS1`, for which the inhibition is 22.6% in assay [1]; 44.8% (active) in assay [2]; 4.06% in assay [3]; 50.1% (active) in assay [4]; 32.9% (active) in assay [5]; 77% (active) in assay [6]. Moreover, the inhibition was 79% (active) in assay [7] and 69.2% (active) in assay [8].
`OCCCNc1cc(-c2ccnc(Nc3cccc(Cl)c3)n2)ccn1`: the inhibition in assay [1] is 95.9% (active); in assay [2], 97.1% (active); in assay [3] it was 84.5% (active); in assay [4] it was 96.3% (active); in assay [5] it was 89.9% (active); in assay [6], 108% (active). For the same compound, the values for the inhibition in assay [7] and in assay [8] were 96.5% (active) and 97.9% (active), respectively.
